# The panel holds about 83,000 compounds, 20% with a hit somewhere; the sample as a whole holds those more often.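 The test compound was applied at a single concentration to cells in 96-well plates for 48 hours, and percent growth was recorded.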 A number with no mark means an inactive call. Active and inactive are the calls of the source. The calls were made as follows: active = growth percent below 10; inactive = the rest.
# Key:
# Experiment in all cases: NCI-60 one-dose screen, 48 h (100 = growth as untreated, 0 = no growth, -100 = all killed)
# Conditions in all cases: 10 µM unless noted
# DU-145 prostate = test system: DU-145 prostate
# K-562 leukemia = test system: K-562 leukemia
# MALME-3M melanoma = test system: MALME-3M melanoma
# MDA-MB-231 breast = test system: MDA-MB-231 breast
# RXF 393 renal = test system: RXF 393 renal
# SF-268 CNS = test system: SF-268 CNS
# SF-295 CNS = test system: SF-295 CNS
# SF-539 CNS = test system: SF-539 CNS
# UACC-257 melanoma = test system: UACC-257 melanoma
# M14 melanoma = test system: M14 melanoma
SMILES,growth (DU-145 prostate),growth (K-562 leukemia),growth (MALME-3M melanoma),growth (MDA-MB-231 breast),growth (RXF 393 renal),growth (SF-268 CNS),growth (SF-295 CNS),growth (SF-539 CNS),growth (UACC-257 melanoma),growth (M14 melanoma)
COc1ccc(NC(=O)[C@H](CO)NC(=O)OC(C)(C)C)cc1C(=O)Nc1cccc(C2CC(=O)c3c(cc(OC)c(OC)c3OC)O2)c1 (stereo not given in full),58.4%,28.4%,61.4%,41.9%,53%,65.1%,69.1%,79.1%,75.3%,66%
COc1c(F)ccc(C(=O)Nc2ccc3nc(NC(=O)C4CCCN(S(=O)(=O)c5ccc(C#N)cc5)C4)sc3c2)c1F (stereo not given),95.7%,62.6%,97.5%,99.1%,46.7%,93.5%,90.1%,73.1%,87.1%,92.7%
CN(C)CCn1c2ccccc2c2nc3ccc([N+](=O)[O-])cc3nc21,7.7% (active),8.19% (active),-14.4% (active),5.52% (active),10.1%,24.7%,0.988% (active),-2.27% (active),-13.2% (active),17.9%
CC1(c2cc3cc(Br)ccc3oc2=O)NC(=O)c2c(/C=C/C(=O)OC3CC4CCC3(C)C4(C)C)cccc2N1 (stereo not given),84.3%,28.4%,102%,98.2%,75.2%,82.8%,64%,96.8%,77%,86%
C#CCOc1ccc(/C=N/Nc2nc(-c3ccc(F)cc3)cs2)cc1OC,89%,25%,86.3%,73.5%,24%,84.8%,79.2%,70.6%,63.7%,61.3%
COc1cc(C2CC(c3cc(OC)c(OC)c(OC)c3)=NN2C(C)=O)ccc1OCc1ccc(F)cc1 (stereo not given),70.6%,28%,81.8%,61%,73.7%,72%,37.7%,61.9%,68.6%,59.9%
Cn1cc(-c2cc3nc(-c4cn(C)c5ncccc45)cc(N)n3n2)c2ccccc21,40.9%,-34.9% (active),-47.8% (active),-19.9% (active),-50.4% (active),15%,-30.6% (active),-78.7% (active),-49.7% (active),5.56% (active)
Cn1cc(-c2cc3nc(-c4cn(C)c5ncccc45)cc(N)n3n2)c2cc(Cl)ccc21,-15% (active),-51.3% (active),-97.4% (active),-96.2% (active),-84.2% (active),-45% (active),-81.5% (active),-98.5% (active),-76.5% (active),-90.8% (active)
COc1ccc(NC(=O)Cn2c3c(sc2=O)[C@H]2[C@@H](O)[C@@H](O)[C@H](O)[C@@H]2CS3)cc1,109%,95.6%,102%,107%,114%,102%,105%,101%,102%,103%
Cc1ccccc1[C@H]1C(C(=O)c2ccc(Cl)cc2)C2(N[C@@H]1c1ccccc1)C(=O)Nc1ccc(Cl)cc12 (stereo not given in full),5.12% (active),-2.2% (active),-33.3% (active),-72.2% (active),-67.7% (active),29.3%,-22.5% (active),-58.1% (active),4.82% (active),-78.4% (active)
C#CCOc1cc(N(CC)CC)ccc1C(C(=O)NC(C)(C)C)N(C(=O)C1CCc2cc(F)ccc2O1)c1ccc(F)c(Cl)c1 (stereo not given),78.9%,35.7%,81.7%,55.5%,59.3%,49.8%,72.8%,77.9%,58.2%,63.3%
COc1ccc(C2(SCCNCc3cc(N(C)C)ccn3)c3ccccc3C=Cc3ccccc32)cc1,18.1%,2.08% (active),-1.5% (active),-29.2% (active),8.16% (active),28.2%,1.44% (active),-67.7% (active),41.1%,-44.7% (active)
COc1ccc(/C=C/c2n(Cc3ccc4ccccc4c3)c3ccccc3[n+]2Cc2ccc3ccccc3c2)cc1,-93.1% (active),1.11% (active),-85.7% (active),-86.5% (active),-74.7% (active),-80.5% (active),-95.8% (active),-95.5% (active),-91.7% (active),-88.3% (active)
COc1ccc(C(=O)/C=C/c2ccc(OCc3ccccc3)c(OC)c2)cc1OC,7.25% (active),10.5%,71.5%,13%,24.2%,32.6%,25.8%,-37.9% (active),58.9%,62.3%
COc1c(F)ccc(C(=O)Nc2ccc3nc(NC(=O)C4CCCN(S(=O)(=O)c5cccc(Cl)c5)C4)sc3c2)c1F (stereo not given),90.5%,53.8%,97.6%,87.9%,-6.85% (active),86.9%,78.7%,70.7%,84.7%,84.7%
COc1ccc2[nH]cc(-c3nnc(N)nc3-c3cn(C)c4ncc(Br)cc34)c2c1,93%,52.5%,121%,45.8%,27.1%,81.4%,83.1%,66.5%,106%,105%
COc1cc2oc(-c3cccc(C(=O)Nc4ccc(Cl)cc4)c3)cc(=O)c2c(OCC(=O)N[C@@H](Cc2ccccc2)C(=O)O)c1OC,111%,96.5%,107%,96.1%,111%,110%,111%,99.3%,104%,109%
COc1ccc(/C=C/c2nc3ccccc3c(=O)n2CC(=O)Nc2ccc(OC)cc2)cc1,77.2%,95.3%,73.7%,27.3%,70.5%,71.4%,74.6%,-18.5% (active),103%,90.3%
